Inconclusive results are not listed. Activity calls are given as the source filed them. The calls were made as follows, unless noted: active = hit-call score of the fitted dose curve at least 0.9, where 1 is the maximum; inactive = score below 0.9.
Tests used:
[1] = ACEA_ER_80hr: ACEA Biosciences xCELLigence Real-Time Cell Analysis on Estrogen Receptor Agonism for Proliferation (AID 2282667; active = hit-call score of the fitted dose curve at least 0.9, where 1 is the maximum); details: T47D proliferation, impedance (xCELLigence), 80 h
Summary of the method: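 Real-time impedance growth kinetics of human T-47D breast cells read 80 h after dosing, gain-of-signal fitted relative to DMSO. Compounds: 1:4 serial series, top final concentration 100 uM, n = 2.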

[2] = ATG_CRE_CIS: Attagene CIS-FACTORIAL HepG2 Assay for human cAMP Responsive Element (CRE) binding protein 3 (AID 2282926); details: HepG2 CRE cis-reporter, Attagene multiplexed mRNA; actives raise or lower the signal
Summary of the method: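 Multiplexed transcription-unit reporters transfected into HepG2; 24 h dosing; RT-PCR/capillary electrophoresis fluorescence read-out; bidirectional fit vs DMSO.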

[3] = target: CCAAT/enhancer-binding protein beta (Homo sapiens) (UniProt P17676); assay: ATG_C_EBP_CIS: Attagene CIS-FACTORIAL HepG2 Assay for human CCAAT/Enhancer Binding Protein (C/EBP) beta (AID 2282927); details: HepG2 Attagene cis-factorial transcription factor reporter; actives raise or lower the signal
Sequence of CCAAT/enhancer-binding protein beta (Homo sapiens) (P17676 whole entry, looked up, the tested form may be a part): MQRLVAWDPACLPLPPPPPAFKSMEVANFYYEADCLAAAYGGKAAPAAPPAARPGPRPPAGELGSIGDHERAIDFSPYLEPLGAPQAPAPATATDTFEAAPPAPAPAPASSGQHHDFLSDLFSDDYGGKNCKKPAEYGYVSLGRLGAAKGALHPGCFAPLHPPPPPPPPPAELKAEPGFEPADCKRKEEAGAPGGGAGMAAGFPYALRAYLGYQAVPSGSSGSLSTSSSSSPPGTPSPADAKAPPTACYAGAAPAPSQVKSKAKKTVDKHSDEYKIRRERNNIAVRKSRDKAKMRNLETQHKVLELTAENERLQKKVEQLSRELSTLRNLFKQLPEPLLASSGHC
Summary of the method: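 Endogenous C/EBPb-driven reporter transcripts measured in transfected human HepG2 cells at 24 h via RT-PCR and capillary electrophoresis of labelled fragments. Activity fitted in both directions relative to DMSO baseline.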

[4] = ATG_CMV_CIS: Attagene CIS-FACTORIAL HepG2 Assay for human CMV (Internal Marker) (AID 2282928); details: HepG2 CMV promoter reporter, transcription factor profiling; actives raise or lower the signal;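 also: endpoint acts as a background internal control marker rather than a target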
Summary of the method: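 After transient transfection of HepG2 with reporter transcription units driven by cis-regulatory promoters, cells receive test chemical for 24 h. Labeled reporter amplicons, digested with HpaI, are sized and quantified by capillary electrophoresis against DMSO.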

[5] = ATG_DR4_LXR_CIS: Attagene CIS-FACTORIAL HepG2 Assay for human Liver X Receptor (LXR), DR4 submotif (AID 2282929); details: HepG2 Attagene DR4 cis-reporter, mRNA transcription; actives raise or lower the signal
Summary of the method: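 Measures endogenous transcription factor activity via a DR4-driven reporter transcript in human HepG2 cells. Compounds incubated 24 h; mRNA quantified by RT-PCR and capillary electrophoresis, analysed as gain or loss of signal versus DMSO.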

[6] = target: Aryl hydrocarbon receptor (Homo sapiens) (UniProt P35869); assay: ATG_Ahr_CIS: Attagene CIS-FACTORIAL HepG2 Assay for human Aryl Hydrocarbon Receptor (Ahr) (AID 2282930); details: HepG2 AhR cis-factorial reporter transcription; actives raise or lower the signal
Sequence of Aryl hydrocarbon receptor (Homo sapiens) (P35869 whole entry, looked up): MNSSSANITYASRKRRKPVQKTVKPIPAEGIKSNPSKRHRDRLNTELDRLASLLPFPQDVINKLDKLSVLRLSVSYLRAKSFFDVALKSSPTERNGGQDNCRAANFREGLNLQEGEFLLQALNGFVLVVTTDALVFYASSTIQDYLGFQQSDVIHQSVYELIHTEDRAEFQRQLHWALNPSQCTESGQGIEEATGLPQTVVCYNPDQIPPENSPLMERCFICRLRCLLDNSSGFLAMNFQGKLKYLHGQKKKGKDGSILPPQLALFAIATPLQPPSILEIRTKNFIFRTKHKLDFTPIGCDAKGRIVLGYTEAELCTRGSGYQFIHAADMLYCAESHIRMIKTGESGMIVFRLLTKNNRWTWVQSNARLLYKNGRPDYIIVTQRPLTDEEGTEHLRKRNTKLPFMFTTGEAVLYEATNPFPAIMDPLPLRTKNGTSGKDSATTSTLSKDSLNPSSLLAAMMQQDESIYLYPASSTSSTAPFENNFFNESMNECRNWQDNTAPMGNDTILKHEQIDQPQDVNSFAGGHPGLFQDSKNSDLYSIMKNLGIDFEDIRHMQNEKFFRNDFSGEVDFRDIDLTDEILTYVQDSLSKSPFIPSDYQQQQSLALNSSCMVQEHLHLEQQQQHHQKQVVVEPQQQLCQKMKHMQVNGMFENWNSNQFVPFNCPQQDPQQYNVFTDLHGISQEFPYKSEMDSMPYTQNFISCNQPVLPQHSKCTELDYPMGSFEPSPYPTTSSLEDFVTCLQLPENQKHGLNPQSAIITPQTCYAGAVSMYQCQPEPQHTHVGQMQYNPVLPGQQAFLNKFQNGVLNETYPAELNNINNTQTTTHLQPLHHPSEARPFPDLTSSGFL
Summary of the method: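 Reporter mRNA levels, quantified by RT-PCR and fluorescent capillary electrophoresis, reflect endogenous AhR transcriptional activity in HepG2 cells carrying transfected cis-promoter reporter constructs. Readout at 24 h post-dose; gain or loss fitted against DMSO baseline.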

[7] = ATG_AP_1_CIS: Attagene CIS-FACTORIAL HepG2 Assay for human Activator Protein 1 (AP-1) (AID 2282931); details: HepG2 Attagene cis-factorial AP-1 reporter mRNA; actives raise or lower the signal
Summary of the method: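 Bidirectional concentration-response fitting against DMSO controls. Underlying signal: reporter mRNA from cis-promoter constructs in transiently transfected HepG2, measured after 24 h by RT-PCR and capillary electrophoresis.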

[8] = ATG_AP_2_CIS: Attagene CIS-FACTORIAL HepG2 Assay for human Activator Protein 2 (AP-2) (AID 2282932); details: HepG2 AP-2 cis-reporter, Attagene transcription factor profiling; actives raise or lower the signal
Summary of the method: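 HepG2, transient MRTU transfection, cis-regulated reporters; 24 h compound exposure; RNA isolated, RT-PCR, 6-FAM labelling, HpaI digest, CE fluorescence. DMSO = negative control/baseline, bidirectional fit.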

[9] = ATG_BRE_CIS: Attagene CIS-FACTORIAL HepG2 Assay for human Bone Morphogenetic Protein (BMP) Response Element (BRE) (AID 2282933); details: HepG2 BMP response element reporter, Attagene transcription factor profiling; actives raise or lower the signal
Summary of the method: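 Endogenous transcription factor activity read in transiently transfected HepG2 cells after 24 h chemical exposure. Bidirectional curve fitting against DMSO; readout is reporter transcript level by RT-PCR with capillary electrophoresis of labelled products.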

[10] = target: Retinoic acid receptor alpha (Homo sapiens) (UniProt P10276); assay: ATG_DR5_RAR_CIS: Attagene CIS-FACTORIAL HepG2 Assay for human Retinoic Acid Receptor Alpha (RARE), DR5 submotif (AID 2282934); details: HepG2 Attagene cis-factorial RARE DR5 reporter, mRNA; actives raise or lower the signal;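 as to AC50: reporter responds to endogenous RAR alpha beta and gamma in HepG2 not RARA alone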
Sequence of Retinoic acid receptor alpha (Homo sapiens) (P10276 whole entry, looked up): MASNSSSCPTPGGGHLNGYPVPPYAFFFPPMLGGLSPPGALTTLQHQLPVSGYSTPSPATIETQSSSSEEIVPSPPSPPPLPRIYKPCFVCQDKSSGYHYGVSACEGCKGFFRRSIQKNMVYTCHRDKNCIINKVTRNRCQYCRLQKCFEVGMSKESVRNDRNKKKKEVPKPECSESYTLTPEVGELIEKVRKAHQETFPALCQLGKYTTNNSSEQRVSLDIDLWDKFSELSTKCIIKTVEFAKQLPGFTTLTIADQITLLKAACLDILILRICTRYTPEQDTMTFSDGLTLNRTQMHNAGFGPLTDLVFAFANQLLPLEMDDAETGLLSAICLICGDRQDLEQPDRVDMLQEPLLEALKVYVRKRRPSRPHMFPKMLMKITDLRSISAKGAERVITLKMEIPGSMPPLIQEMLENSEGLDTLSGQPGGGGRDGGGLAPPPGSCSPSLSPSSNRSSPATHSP
Summary of the method: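 Reporter transcripts from a DR5-regulated unit, measured via RT-PCR plus capillary electrophoresis, reflect endogenous RAR activity in transiently transfected human HepG2 liver cells. Exposure lasted 24 h; gain or loss of signal scored against DMSO.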

[11] = target: Transcription factor E2F1 (Homo sapiens) (UniProt Q01094); assay: ATG_E2F_CIS: Attagene CIS-FACTORIAL HepG2 Assay for human E2F Transcription Factor 1 (AID 2282935); details: HepG2 Attagene cis-reporter, E2F reporter RNA transcripts; actives raise or lower the signal
Sequence of Transcription factor E2F1 (Homo sapiens) (Q01094 whole entry, looked up): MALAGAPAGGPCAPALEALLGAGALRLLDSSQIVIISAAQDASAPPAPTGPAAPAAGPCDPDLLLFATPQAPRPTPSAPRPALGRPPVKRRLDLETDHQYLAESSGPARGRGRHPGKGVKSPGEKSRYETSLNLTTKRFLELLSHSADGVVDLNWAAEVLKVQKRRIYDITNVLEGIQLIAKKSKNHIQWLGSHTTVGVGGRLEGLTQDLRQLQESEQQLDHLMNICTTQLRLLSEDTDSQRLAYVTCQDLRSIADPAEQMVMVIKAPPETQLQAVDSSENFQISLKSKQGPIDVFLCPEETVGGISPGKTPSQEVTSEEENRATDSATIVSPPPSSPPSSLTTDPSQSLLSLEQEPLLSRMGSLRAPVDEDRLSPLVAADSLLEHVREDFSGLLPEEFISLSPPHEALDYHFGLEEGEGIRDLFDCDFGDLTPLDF
Summary of the method: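 Cis-element reporter mRNA induction in transiently transfected HepG2, 24 h exposure. Activity fitted in both directions relative to DMSO negative control.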

[12] = ATG_M_61_CIS: Attagene CIS-FACTORIAL HepG2 Assay for M61 Transcription Factor (Internal Marker) (AID 2282937); details: HepG2 Attagene CIS-FACTORIAL M61 internal marker reporter; actives raise or lower the signal
Summary of the method: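 Fluorescence from labelled cDNA fragments, separated by capillary electrophoresis, quantifies reporter induction. HepG2 cells bearing transiently transfected cis-promoter MRTUs were incubated with test chemical for 24 h; DMSO defined baseline for gain/loss fitting.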

[13] = ATG_EGR_CIS: Attagene CIS-FACTORIAL HepG2 Assay for human Early Growth Response 1 (EGR1) (AID 2282938); details: HepG2 Attagene CIS-FACTORIAL EGR reporter mRNA; actives raise or lower the signal
Summary of the method: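 Cell-based multiplex transcription assay: HepG2 carrying transfected cis-element reporter units, 24 h chemical treatment. Fluorescence from capillary electrophoresis of RT-PCR products gives mRNA levels; fitting is bidirectional relative to DMSO.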

[14] = ATG_M_19_CIS: Attagene CIS-FACTORIAL HepG2 Assay for M19 Transcription Factor (Internal Marker) (AID 2282939); details: HepG2 Attagene CIS-FACTORIAL M19 internal marker reporter; actives raise or lower the signal
Summary of the method: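 Internal marker readout, fitted in both directions against DMSO, from HepG2 cells carrying transfected cis-element reporter constructs; RT-PCR and capillary electrophoresis of reporter mRNA after 24 h exposure.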

[15] = ATG_ERE_CIS: Attagene CIS-FACTORIAL HepG2 Assay for Estrogen Response Element (ERE) (AID 2282940); details: HepG2 ERE cis-reporter, Attagene RNA transcript; actives raise or lower the signal
Summary of the method: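 After 24 h compound treatment, RNA from transfected HepG2 cells was reverse-transcribed, reporter cDNA PCR-amplified, FAM-labelled, HpaI-cut and resolved by capillary electrophoresis. ERE-driven cis reporter transcripts reflect endogenous factors; gain or loss scored against DMSO.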

[16] = ATG_Ets_CIS: Attagene CIS-FACTORIAL HepG2 Assay for human Erythroblast Transformation Specific (ETS) (AID 2282941); details: HepG2 ETS cis-reporter transcription, actives raise or lower the signal
Summary of the method: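 Human HepG2 hepatoma cells were transiently transfected with promoter-driven reporter constructs and treated for 24 hours. Reporter transcripts were quantified by RT-PCR with fluorescent primer extension; bidirectional curve fitting used DMSO as reference.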

[17] = target: Hepatocyte nuclear factor 3-beta (Homo sapiens) (UniProt Q9Y261); assay: ATG_FoxA2_CIS: Attagene CIS-FACTORIAL HepG2 Assay for human Forkhead box A2 (FOXA2) (AID 2282942); details: HepG2 cis-reporter transcription factor activity, 24 h; actives raise or lower the signal
Sequence of Hepatocyte nuclear factor 3-beta (Homo sapiens) (Q9Y261 whole entry, looked up): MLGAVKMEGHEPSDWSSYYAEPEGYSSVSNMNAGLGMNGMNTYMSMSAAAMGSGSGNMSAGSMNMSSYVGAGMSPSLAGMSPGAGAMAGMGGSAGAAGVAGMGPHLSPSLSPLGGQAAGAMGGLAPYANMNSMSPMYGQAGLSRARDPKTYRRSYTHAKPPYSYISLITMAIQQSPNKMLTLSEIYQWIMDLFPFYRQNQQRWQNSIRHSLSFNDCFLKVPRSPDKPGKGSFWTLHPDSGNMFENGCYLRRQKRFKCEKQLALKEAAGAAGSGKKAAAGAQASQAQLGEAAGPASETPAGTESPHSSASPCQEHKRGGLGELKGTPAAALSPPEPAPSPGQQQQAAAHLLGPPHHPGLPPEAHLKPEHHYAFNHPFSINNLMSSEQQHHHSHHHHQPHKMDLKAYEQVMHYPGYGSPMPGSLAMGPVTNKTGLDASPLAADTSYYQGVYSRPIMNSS
Summary of the method: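 In transiently transfected human HepG2 cells, promoter-driven reporter mRNA levels after 24 h chemical exposure are determined via RT-PCR with capillary electrophoresis. DMSO serves as baseline for bidirectional fitting.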

[18] = ATG_GATA_CIS: Attagene CIS-FACTORIAL HepG2 Assay for human GATA Binding Protein (AID 2282944); details: HepG2 GATA cis-element reporter, Attagene multiplex mRNA; actives raise or lower the signal
Summary of the method: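 Reporter transcripts from a GATA cis-regulated unit, among multiplexed reporters in transfected HepG2 cells, were measured by RT-PCR with capillary electrophoresis after 24 h dosing. Induction or loss scored relative to DMSO.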

[19] = ATG_E_Box_CIS: Attagene CIS-FACTORIAL HepG2 Assay for human Enhancer Box (E-box) (AID 2282936); details: HepG2 E-box cis-reporter transcription, actives raise or lower the signal
Summary of the method: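 Cells: HepG2 (human liver), transient MRTU transfection. Exposure 24 h. RNA → oligo(dT) RT → PCR → 6-FAM label → HpaI → CE. Activity fitted both directions relative to DMSO.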

[20] = ATG_FoxO_CIS: Attagene CIS-FACTORIAL HepG2 Assay for human Forkhead box O (FoxO) (AID 2282943); details: HepG2 Attagene cis-reporter, FoxO element, mRNA; actives raise or lower the signal
Summary of the method: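 Endogenous transcription factor activity read from multiplexed cis-promoter reporter transcripts in transiently transfected HepG2, 24 h after dosing. Reporter RNA measured via RT-PCR plus capillary electrophoresis of FAM-labeled products; gain or loss relative to DMSO.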

Measured: AC50

Nc1cccnc1N
active: [5] 53.5 µM | [6] 27.4 µM | [7] 16.7 µM | [10] 65.8 µM
not listed: [19] | [20]
inactive: all other assays above

CCCCCCCCn1sc(Cl)c(Cl)c1=O
active: [1] 0.023 µM | [6] 6.89 µM | [7] 13.8 µM | [8] 11.1 µM | [10] 5.39 µM | [15] 11.1 µM | [16] 6.69 µM | [18] 20.5 µM
not listed: [17] | [19] | [20]
inactive: all other assays above

CC(=O)CCC(C)C
inactive: all assays above

CCN=C1C=CC(=C(c2ccc(N(CC)CC)cc2)c2ccc(N(CC)CC)cc2)c2ccccc21
active: [2] 1.17 µM | [3] 0.0334 µM | [4] 0.905 µM | [5] 0.655 µM | [6] 0.0482 µM | [7] 0.191 µM | [8] 3.68 µM | [9] 0.0688 µM | [19] 2.01 µM | [13] 0.78 µM
inactive: [1] | [10] | [11] | [12] | [14] | [15] | [16] | [17] | [20] | [18]

NC(=O)C(F)(F)C(F)(F)C(F)(F)C(F)(F)C(F)(F)C(F)(F)C(F)(F)F
active: [15] 16 µM
not listed: [20]
inactive: all other assays above

FC(F)(F)C(F)(F)C(F)(F)CC1CO1 (stereo unspecified)
not listed: [20]
inactive: all other assays above

NCC(F)(F)C(F)(F)C(F)(F)C(F)(F)C(F)(F)C(F)(F)F
not listed: [19] | [20]
inactive: all other assays above
